# Source: PubChem BioAssay (National Center for Advancing Translational Sciences (NCATS))
# This is a sample that favours compounds with a hit; in the whole collection about 10% have one here.
# NIH3T3 tox: kills NIH 3T3 cells. NIH 3T3 viability, CellTiter-Glo ATP luminescence, 48-72 h. Potency, µM (titrated, usually from 96.7 µM), for inactives: at the highest dose activity change, negative = cytotoxicity, most hits filed as inhibitors. 4.3% of 94,000 active; note: % is set by controls: 0 for no effect and ±100 for the full control effect; nearly all actives have a fitted effect of over 55% in size
#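 ATP-dependent luminescence (CellTiter-Glo) served as the viability signal for NIH 3T3 cells treated with compound for 48 or 72 hr at 37 °C.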
# HEK293 tox: kills HEK 293 cells; HEK 293 viability, ATP luminescence (CellTiter-Glo), 48-72 h; 6.6% of 94,000 active; Potency, µM (highest dose often 115 µM), for inactives: at the top dose activity change, negative = cytotoxicity, actives largely listed as inhibitors; note: % is set by controls: 0 for no effect and ±100 for the full control effect; nearly all actives have a fitted effect of over 60% in size
#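 qHTS cytotoxicity; HEK 293, 250 cells/well; compound pinned; 48 or 72 hr, 37 degree Celsius, 5% CO2, 95% humidity; CellTiter-Glo, 10 min RT; luminescence (ATP).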
# Luciferase inh: inhibitors of firefly (Photinus pyralis) luciferase. P08659. purified P. pyralis luciferase, luminescence, biochemical. Potency, µM (doses to about 115 µM), hits mostly inhibitors. 2.5% of 76,000 active. AID 1347043; note: % is set by controls: 0 for no effect and ±100 for the full control effect; nearly all actives have a fitted effect of over 65% in size
#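 Cell-free enzyme assay, 10nM P. pyralis luciferase, luciferin and ATP each at 10uM. Inhibition profiled over a 6-point titration, read as luminescence.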
# GPT2 inh: blocks human glutamate pyruvate transaminase 2; Q8TD30; Recombinant GPT2, coupled pyruvate oxidase/HRP Amplex Red fluorescence; Potency, µM (series often up to 57.7 µM), for inactives: top-dose activity change, negative = inhibition, actives largely listed as inhibitors; 0.25% of 100,000 active; AID 1671188; note: % is set by controls: 0 for no effect and ±100 for the full control effect; nearly all actives have a fitted effect of over 60% in size
#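 Fluorescence read-out: pyruvate from GPT2 turnover coupled to pyruvate oxidase, HRP and Amplex Red (0.2mM ThPP, 0.2U/mL PO and HRP, 50uM Amplex final). Substrates 250uM a-KG, 2mM L-alanine; enzyme 10ng/uL; 30 min RT.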
# NPR1 antag: blocks ANP-stimulated signaling of human Npr1 receptor; Potency, µM (doses to about 46.3 µM), inactives show at the top dose activity change, negative = inhibition, most hits filed as inhibitors; P16066; 1.6% of 76,000 active; HEK293 hNpr1 GloSensor cGMP, ANP-stimulated luminescence; AID 1347048; calls by dose curve; note: % is set by controls: 0 for no effect and ±100 for the full control effect; nearly all actives have a fitted effect of over 60% in size
#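 Compound pre-incubated 30 min at room temperature on GloSensor-loaded HEK293 cells stably carrying hNpr1 and the pGS-40F cGMP biosensor. Stimulation uses hNppA at 0.1 nM final; luminescence is taken at baseline and 20 min post-agonist.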
# NPR1 antag cnf: confirmation of human Npr1 natriuretic peptide receptor antagonists; shares compounds with NPR1 antag; HEK293 hNpr1 cGMP GloSensor luminescence, ANP-stimulated; Potency, µM (doses to about 57.6 µM), inactives show top-dose activity change, negative = inhibition, hits mostly inhibitors; 76% of 1,400 active; AID 1347044; calls by dose curve; note: nearly all actives have a fitted effect of over 70% in size
# NPR2 antag: antagonizes human Npr2, subtype selectivity check; shares compounds with NPR1 antag; AID 1347046; HEK293 hNpr2 GloSensor cGMP luminescence, CNP-stimulated; Potency, µM (doses to about 57.6 µM), for inactives: at the top dose activity change, negative = inhibition, most hits filed as inhibitors; 67% of 1,400 active; calls by dose curve; note: nearly all actives have a fitted effect of over 70% in size
# FLuc counter: counter-screen for Npr1 antagonists: firefly luciferase inhibitors; shares compounds with NPR1 antag; purified FLuc enzyme, luminescence, Km substrate; 0.7% of 1,400 active; Potency, µM (series often up to 57.6 µM), for inactives: top-dose activity change, negative = inhibition, hits mostly inhibitors; note: 0% is about no effect
# GloSensor ctrl: reduces cGMP signal in GloSensor control cells; shares compounds with NPR1 antag; HEK293 GloSensor cGMP, SNP-stimulated, luminescence; Potency, µM (series often up to 57.6 µM), without a hit: at the top dose activity change, negative = inhibition, usual class: inhibitors; 69% of 1,400 active; AID 1347051; calls by dose curve; note: % is set by controls: 0 for no effect and ±100 for the full control effect; nearly all actives have a fitted effect of over 70% in size
# Numbers without * were called inactive; i = inactive; ? = inconclusive; nt = no result given; [ ] = another dose, or the depositor's remark. Unless noted, calls come from the whole dose curve; as a rule, active = well fitted curve in the direction sought with a large enough effect; inconclusive = small, poorly fitted or top-dose-only effect, or another doubt; inactive = no such curve, though single readings can be large; an effect the other way counts as inactive or inconclusive. Potency is the fitted concentration of half-maximal effect.
SMILES,NIH3T3 tox,HEK293 tox,Luciferase inh,GPT2 inh,NPR1 antag,NPR1 antag cnf,NPR2 antag,FLuc counter,GloSensor ctrl
O=C([C@H]1CCCN1C(=O)c1ccccc1Cl)N1CCC(N2CCOC2=O)CC1,-8%,1%,nt,i,nt,nt,nt,nt,nt
COc1cccc(CC(=O)N2CCCn3nc(C)c(-c4ccccc4Oc4ccccc4)c32)c1,?,45µM*,i,?,?,?,19µM*,1%,-17%
Cn1nccc1-c1ncc2c(n1)OCCN(Cc1ccc(F)cc1F)C2=O,?,?,i,4%[88.5 µM],35µM*,35µM*,35µM*,5%[86.2 µM],40µM*
CC(C)C1=NOC2(CCN(Cc3ccc(C#N)cc3)C2)C1 (centres undefined),i,-9%[172 µM],nt,i,nt,nt,nt,nt,nt
COC[C@@H]1CN(Cc2c(OC)cccc2OC)C[C@H]1c1ccncc1,?,35µM*,i,i,6.3µM*,15µM*,15µM*,0%,14µM*
CC(=O)c1ccc(N2CCN(C(=O)c3cc4n(n3)CC(c3ccc(Cl)cc3)OC4)CC2)cc1 (centres undefined),?,?,i,i,11µM*,22µM*,24µM*,-2%,24µM*
CCC(O)c1cc2n(n1)CCN(C(=O)c1ccc(-c3ccccc3)n1C)C2 (centres undefined),?,32µM*,i,-17%,16µM*,24µM*,24µM*,-2%,24µM*
Cc1nc(N2CCC(NC(=O)c3ccccn3)CC2)cc(C(F)(F)F)n1,?,?,i,5%,?,nt,nt,nt,nt
Cc1ccc(C(=O)N2CCN(C(=O)c3nnn4c3COC(c3ccc(F)cc3)C4)CC2)cc1C (centres undefined),?,45µM*,i,0%,11µM*,27µM*,22µM*,0%,24µM*
CCOC(=O)CNC(=O)N1CC2(CCCCC2)CC1COc1ccc(OC)cc1 (centres undefined),-29%,-26%,nt,i,nt,nt,nt,nt,nt
O=S(=O)(c1ccc(Cl)cc1)N1CCOC[C@H](Oc2ccc(C(F)(F)F)cc2)C1,?,?,i,1%,-24%,?,?,4%,?
CCc1ccc(C(=O)N2CCC(Cc3nc(-c4ccc(OC)cc4)no3)CC2)cc1,?,?,i,-17%,3.5µM*,6.1µM*,9.7µM*,-1%,6.9µM*
Cc1nn(C)c(C)c1S(=O)(=O)N1CCCC(CO)(Cc2ccccc2)C1 (centres undefined),-27%,-20%,i,?,1%,nt,nt,nt,nt
c1cncc(COc2cc3c(cn2)NCCN(Cc2ccc4[nH]ccc4c2)C3)c1,?,?,i,i,8.9µM*,20µM*,22µM*,1%[86.2 µM],20µM*
COc1cccc(CC(=O)N2CCN(C(=O)c3nnn4c3COC(c3ccc(C)cc3)C4)CC2)c1 (centres undefined),-7%,?,i,i,?,24µM*,?,4%,?
COc1nccc(N2CCC(CC(=O)N(C)CCCc3c(C)nn(C)c3C)CC2)n1,?,?,i,-7%,11µM*,22µM*,?,1%,19µM*
C[C@]1(CO)[C@H]2Cc3sc(NC(=O)c4ccco4)nc3[C@@H](CC(=O)Nc3ccccc3)[C@]2(C)CC[C@H]1O,?,?,i,-4%,0%,nt,nt,nt,nt
COc1ccc(C2Cn3nnc(C(=O)N4CCN(C(=O)CCc5ccccc5)CC4)c3CO2)cc1 (centres undefined),-27%,?,i,-5%,?,24µM*,?,2%,22µM*
CC(=O)N1CCC(C(=O)N2CCC(N3Cc4ccccc4C3=O)CC2)CC1,-18%,-5%,nt,i,nt,nt,nt,nt,nt
CCOc1ccc(C(O)Cn2ccn3nc(-c4ccccc4C)cc3c2=O)cc1 (centres undefined),?,35µM*,i,i,13µM*,17µM*,?,0%,11µM*
CCOc1ccc(C(=O)N2CCN(c3cc(-c4ccc(Cl)cc4)[nH]n3)CC2)cc1,?,?,i,-4%,13µM*,22µM*,19µM*,-3%,15µM*
CCOc1ccccc1C(=O)NC1CCN(c2cc(C(F)(F)F)nc(C)n2)CC1,?,?,i,-2%,?,24µM*,?,2%,24µM*
CC(=O)Nc1ccc(-c2nnc3n2CCN(C(=O)C2CCCC2)C3)cc1,-13%[138 µM],-12%[172 µM],nt,nt,nt,nt,nt,nt,nt
O=C(CC1CCCCC1)N1CCC(n2cc(-c3nc(-c4ccccc4)no3)nn2)CC1,?,28µM*,i,i,11µM*,24µM*,22µM*,-2%,22µM*
CC(C)N1C(=O)CO[C@H]2CCN(Cc3ccccc3Cl)CC[C@@H]21,?,?,i,1%[88.5 µM],2.8µM*,7.9µM*,11µM*,3%[86.2 µM],6.3µM*
SMILES,NIH3T3 tox,HEK293 tox,Luciferase inh,GPT2 inh,NPR1 antag,NPR1 antag cnf,NPR2 antag,FLuc counter,GloSensor ctrl
O=C(NCc1ccccc1F)c1ccc2oc(-c3ccnc(Cl)c3)nc2c1,-4%[138 µM],-19%[172 µM],nt,2%[88.5 µM],nt,nt,nt,nt,nt
Cc1ccc(NC(=O)C2CCN(c3cc(C(F)(F)F)ncn3)CC2)cc1,?,?,i,i,8.9µM*,14µM*,15µM*,0%,12µM*
O=C(CCc1ccccc1)N1CCC(c2nc(C3CCOCC3)no2)C1 (centres undefined),-10%,-11%,i,-7%,-18%,-17%,-2%,-2%,-12%
CN(C)c1ccc(CN[C@H]2CC(C)(C)[C@@H]3C[C@@](C)(O)CC[C@]23CCC(=O)N2CCOCC2)cc1,2%,-10%,i,3%,-1%,nt,nt,nt,nt
COc1ccccc1C(=O)N1CC(Oc2ccc(-c3nc(-c4ccccc4)no3)cc2)C1,?,?,i,i,11µM*,24µM*,24µM*,-25%,22µM*
Cc1ccc(CN2CCc3nc(C(=O)Nc4cccnc4)oc3CC2)cc1,?,?,?,2%[88.5 µM],?,nt,nt,nt,nt
CCc1ccc(C(=O)N2CCN(C(=O)c3nnn4c3COC(c3ccc(OC)cc3)C4)CC2)cc1 (centres undefined),-17%,?,i,-16%,?,nt,nt,nt,nt
CCN1c2cc(C(=O)Nc3ccc(Cl)cc3)ccc2C(=O)N2CCCCC21 (centres undefined),?,?,i,-9%,-1%,nt,nt,nt,nt
